Test [1] in a line: qHTS for Inhibitors of the Functional Ribonucleoprotein Complex (vRNP) of Lassa (LASV) Arenavirus: Viability assay - alamar blue signal for LASV Primary Screen (AID 1347083; calls by dose curve; tested in HEK293 reporter line; also: series mostly up to about 57 µM; nearly all actives have a fitted effect of over 80% in size). (qHTS replaces the single test concentration by a dilution series.)
Test [2] in a line: qHTS for Inhibitors of the Functional Ribonucleoprotein Complex (vRNP) of Lymphocytic Choriomeningitis Arenaviruses (LCMV): Viability assay - alamar blue signal for LCMV Primary Screen (AID 1347085; calls by dose curve; tested in HEK293 reporter line; also: series mostly up to about 57 µM; nearly all actives have a fitted effect of over 80% in size).
For test [3], the target named is Nucleoprotein (Lymphocytic choriomeningitis virus (strain Armstrong)) (UniProt P09992). The experiment in a line: qHTS for Inhibitors of the Functional Ribonucleoprotein Complex (vRNP) of Lymphocytic Choriomeningitis Arenaviruses (LCMV): LCMV Primary Screen - GLuc reporter signal (AID 1347086; calls by dose curve; also: series mostly up to about 57 µM; nearly all actives have a fitted effect of over 70% in size).
Chain of Nucleoprotein (Lymphocytic choriomeningitis virus (strain Armstrong)) (P09992 whole entry, looked up): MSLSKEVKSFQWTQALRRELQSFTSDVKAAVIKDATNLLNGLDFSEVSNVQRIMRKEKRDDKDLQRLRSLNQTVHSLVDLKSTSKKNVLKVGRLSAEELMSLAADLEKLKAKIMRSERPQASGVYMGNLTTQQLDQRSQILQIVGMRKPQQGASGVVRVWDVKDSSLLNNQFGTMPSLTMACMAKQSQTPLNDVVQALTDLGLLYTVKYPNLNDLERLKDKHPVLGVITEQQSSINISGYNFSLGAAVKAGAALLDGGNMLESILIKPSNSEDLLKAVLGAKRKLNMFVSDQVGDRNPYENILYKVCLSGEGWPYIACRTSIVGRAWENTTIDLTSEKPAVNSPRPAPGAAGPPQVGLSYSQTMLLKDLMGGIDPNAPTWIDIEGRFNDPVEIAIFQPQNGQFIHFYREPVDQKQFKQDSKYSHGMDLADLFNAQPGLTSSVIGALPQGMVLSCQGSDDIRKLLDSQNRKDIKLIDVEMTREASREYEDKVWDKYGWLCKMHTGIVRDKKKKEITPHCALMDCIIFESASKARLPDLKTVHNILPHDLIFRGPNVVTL
The nature of test [4]: qHTS of pediatric cancer cell lines to identify multiple opportunities for drug repurposing: Primary screen for TC32 cells (AID 1347089). Also: nearly all actives have a fitted effect of over 60% in size. Also: potency is read from the fitted curve at half-maximal effect. Put shortly: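 In the primary qHTS, MIPE compounds were tested at 11 concentrations (0.78 nM to 46 µM) and NPC compounds at 8 (0.59 nM to 46 µM) on TC32 cells for 48 h. CellTiter-Glo luminescence gave viability.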
Test [5] is described as follows: qHTS of pediatric cancer cell lines to identify multiple opportunities for drug repurposing: Primary screen for DAOY cells (AID 1347090). Also: nearly all actives have a fitted effect of over 55% in size. Also: potency is read from the fitted curve at half-maximal effect. Put shortly:
(§1)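 Viability measured as metabolically active cells via CellTiter-Glo luminescence following 48 hours of compound exposure, 11-point dilutions in confirmatory testing. 500-1,000 cells/well plated 5 hours before dosing; controls were DMSO and 2.3 µM bortezomib.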

Test [6] in a line: qHTS of pediatric cancer cell lines to identify multiple opportunities for drug repurposing: Primary screen for SJ-GBM2 cells (AID 1347091). Also: potency is read from the fitted curve at half-maximal effect. The procedure, abridged:
as §1

The nature of test [7]: qHTS of pediatric cancer cell lines to identify multiple opportunities for drug repurposing: Primary screen for A673 cells (AID 1347092). Also: nearly all actives have a fitted effect of over 45% in size. Also: potency is read from the fitted curve at half-maximal effect. The procedure, abridged: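 48 h compound exposure, A673, 500-1,000 cells/well, 37 degrees C/5% CO2. MIPE: 11-point, 0.78 nM-46 µM; NPC: 8-point, 0.59 nM-46 µM (final). Readout CellTiter-Glo luminescence after 15 min RT.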
Test [8] can be described thus: qHTS of pediatric cancer cell lines to identify multiple opportunities for drug repurposing: Primary screen for SK-N-MC cells (AID 1347093). Also: potency is read from the fitted curve at half-maximal effect. The procedure, abridged: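 Metabolically active cells were quantified by ATP-dependent luminescence (CellTiter-Glo, 15 min at room temperature) following 48 h treatment. Cells had been plated at 500-1,000 per well and settled for 5 h beforehand.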

A short description of test [9]: qHTS of pediatric cancer cell lines to identify multiple opportunities for drug repurposing: Primary screen for BT-37 cells (AID 1347094). Also: series mostly up to about 57 µM. Put shortly:
(§2)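 Following a 5-hour attachment period, cells at 500-1,000/well received compounds and were cultured for 48 hours. CellTiter-Glo was added and luminescence read to estimate viable, metabolically active cells.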

A short description of test [10]: qHTS of pediatric cancer cell lines to identify multiple opportunities for drug repurposing: Primary screen for NB-EBc1 cells (AID 1347095). Also: potency is read from the fitted curve at half-maximal effect. Put shortly: as §2

Structures are written as SMILES. Values joined by “and” are separate entries in the source; they are usually repeats but may differ in a detail not shown here. Equal values may be shown once. Inconclusive results are not listed. Active and inactive are the calls of the source. Unless noted, calls follow the shape of the dose curve; as a rule, active = well fitted curve in the direction sought with a large enough effect; inconclusive = small, poorly fitted or top-dose-only effect, or another doubt; inactive = no such curve, though single readings can be large; an effect the other way counts as inactive or inconclusive.

Consider `CN(C)c1ccc(O)c2c1C[C@H]1C[C@H]3[C@H](N(C)C)C(=O)C(C(N)=O)=C(O)[C@@]3(O)C(=O)C1=C2O`, for which the Potency entry in [1], in [2] and in test [3] was “inactive” each time.
For the compound `COCCCOc1cc(C[C@@H](C[C@H](N)[C@@H](O)C[C@H](C(=O)NCC(C)(C)C(N)=O)C(C)C)C(C)C)ccc1OC`, the Potency entry in test [1], in [2] and in [3] was “inactive” in each case.
With `C#CCOC(C(=O)OCCN(C)C)(c1ccccc1)c1ccccc1`, the Potency entry in [1], in test [2], in [3], in [4], in test [5] and in [6] was “inactive” in each case. The Potency entry in [7], in test [8], in test [9] and in test [10] was “inactive” throughout.
In the case of `C#CCN(C)[C@H](C)Cc1ccccc1`, the Potency result in test [1], in test [2], in test [3], in test [4], in [5] and in test [6] was “inactive” in each case. Moreover, the Potency entry in [7], in test [8] and in test [10] was “inactive” throughout.
On to `Oc1cc(Cl)ccc1Oc1ccc(Cl)cc1Cl`, for which the Potency entry in test [1], in [2], in [3] and in test [4] was “inactive” throughout. Further, the Potency in test [5] was 49.5 µM (active); in [6], 4.42 µM (active); in [7], 39.4 µM (active); in test [8] it was 27.9 µM (active); in [10], 4.95 µM (active).
Regarding `O=[N+]([O-])c1cc([As](=O)(O)O)ccc1O`, the Potency entry in test [1], in test [2], in [3], in test [4], in [5] and in test [6] was “inactive” in each case. The Potency result in test [7], in test [8] and in test [10] was “inactive” in each case.
Consider `CC(=O)[C@H]1CC[C@H]2[C@@H]3CC[C@H]4C[C@H](O)CC[C@]4(C)[C@H]3C(=O)C[C@]12C`, for which the Potency result in test [1], in [2], in test [3], in [4], in test [5] and in [6] was “inactive” each time. The Potency result in test [7], in test [8] and in test [10] was “inactive” throughout.
As to `OCCOc1ccccc1`, the Potency result in test [1], in [2], in test [3], in test [4], in [5] and in test [6] was “inactive” in each case. Further, the Potency result in test [7], in [8], in test [9] and in [10] was “inactive” each time.
Regarding `CC(=O)[C@H]1CC[C@H]2[C@@H]3CC[C@H]4C[C@](C)(O)CC[C@]4(C)[C@H]3CC[C@]12C`, the Potency entry in test [1], in test [2], in [3], in test [4], in test [5] and in test [6] was “inactive” each time. Also, the Potency entry in test [7], in test [8] and in [10] was “inactive” each time.
For `C[C@]12CC[C@H]3[C@@H](CCC4=CC(=O)CC[C@@H]43)[C@@H]1CC[C@@H]2OC(=O)CCc1ccccc1`, the Potency result in test [1], in test [2], in [3], in test [4], in test [5] and in test [6] was “inactive” in each case. Besides, the Potency entry in test [7], in test [8] and in [10] was “inactive” throughout.
Turning to `CCC1(C2=NCCN2)Cc2ccccc2O1` (stereo not given), the Potency result in test [1], in test [2], in test [3], in test [4], in test [5] and in test [6] was “inactive” throughout. The Potency entry in [7], in [8] and in [10] was “inactive” each time.
Take `CCC(C(N)=O)N1CCCC1=O` (stereo not given): the Potency result in test [1], in test [2], in test [3], in test [4], in [5] and in [6] was “inactive” in each case. Further, the Potency entry in test [7], in test [8] and in test [10] was “inactive” in each case.
Take `COC1(CS(=O)c2ccccc2)CCN(CCc2c[nH]c3ccc(F)cc23)CC1` (stereo not given): the Potency result in test [1], in test [2], in test [3], in test [4], in test [5] and in test [6] was “inactive” each time. Further, the Potency entry in test [7], in test [8] and in test [10] was “inactive” in each case.
For the compound `C[C@]12CCC(=O)C(O)=C1CC[C@@H]1[C@@H]2CC[C@]2(C)C(=O)CC[C@@H]12`, the Potency entry in [1], in test [2], in [3], in test [4], in [5] and in test [6] was “inactive” in each case. Moreover, the Potency entry in [7], in test [8] and in test [10] was “inactive” throughout.
Consider `CC1OC(C)OC(C)O1` (stereo not given), for which the Potency entry in [1], in [2], in [3], in [4], in test [5] and in test [6] was “inactive” in each case. Besides, the Potency entry in test [7], in [8], in test [9] and in test [10] was “inactive” in each case.
On to `N[C@@H](Cc1ccc(N(CCCl)CCCl)cc1)C(=O)O`, for which the Potency result in test [1], in [2] and in [3] was “inactive” throughout. In addition, the Potency is 20.8 µM (active) in test [4]; 16.8 µM (active) and 18.7 µM (active) in [5]; 2.64 µM (active) in [6]; 6.68 µM (active) and 5.9 µM (active) in test [7]; 2.99 µM (active) and 2.35 µM (active) in test [8]; 3.76 µM (active) and 235 nM (active) in test [10].
Consider `CN(C)CCc1ccc(O)cc1`, for which the Potency entry in test [1], in test [2], in test [3], in test [4], in test [5] and in test [6] was “inactive” in each case. In addition, the Potency entry in test [7], in test [8], in test [9] and in test [10] was “inactive” in each case.
For `Clc1cccc(N2CCNCC2)c1`, the Potency result in [1], in [2], in test [3], in [4], in [5] and in [6] was “inactive” throughout. The Potency result in test [7], in test [8], in test [9] and in test [10] was “inactive” throughout.
Regarding `Cc1cccc(C)c1NC1=NCCCS1`, the Potency entry in test [1], in test [2], in [3], in test [4], in test [5] and in [6] was “inactive” each time. The Potency result in test [7], in test [8], in [9] and in [10] was “inactive” throughout.

For the origin of these results see PubChem BioAssay (NCATS).
